Compounds with a hit are over-represented: about 1.6% of the library has one in this group of screens.
MLLE-PAM2 inh – blocks PAM2 peptide binding to the PABP1 MLLE domain | AID 588489 | GST-MLLE / FITC-PAM2 fluorescence polarization | P11940 | 360,000 tested, 0.36% active | inhibition, % at 20 µM; in the data active = inhibition above about 35%, passing the limit was not always enough
PABP polyA inh – PABP-poly(A) binding inhibition; P11940; PABP-poly(A) RNA binding, fluorescence polarization; inhibition, % at 35 µM; 290,000 tested, 1% active; AID 2014;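 note: calls also rest on retests at 20 µM and on dose response follow-up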
PERK inhibitor – blocks human PERK kinase | inhibition, % at 5.6 µM | CHO PERK-DD fusion, SEAP luminescence translation reporter | Q9NZJ5 | 220,000 tested, 0.17% active;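 active = inhibition above the mean inhibition of all tested compounds plus 3 SD, set separately per screening campaign, cut at about 2.9% in these data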;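 note: PERK kinase domain activated by AP20187 dimerizer at 100 nM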
eIF4E-4G inh – blocks eIF4E binding to eIF4G. P63073+Q04637. TR-FRET eIF4E-eIF4GI(517-606) binding, 2 h. inhibition, % at 21.7 µM. 220,000 tested, 0.37% active. AID 782;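 active = inhibition above about 30%, limit read from the data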
eIF4H FP inh – inhibitors of RNA binding by human eIF4H; 290,000 tested, 0.94% active; Q15056; inhibition, % at 35 µM; eIF4H fluorescence polarization binding assay; AID 2012;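 note: calls also rest on retests at 20 µM and on dose response follow-up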
Numbers stand for hits; – = inactive; ? = inconclusive; · = no result given; + = active, no number; [ ] = dose if it differs, or a comment. Unless noted, the rule behind the calls is not given here.

SMILES	MLLE-PAM2 inh	PABP polyA inh	PERK inhibitor	eIF4E-4G inh	eIF4H FP inh
Cc1ccccc1NC(=O)Cn1c(NCC(C)O)nc2ccccc21 (stereo unspecified)	–	–	–	–	–
O=C(/C=C/c1ccc(O)c(O)c1)O[C@H](Cc1ccc(O)c(O)c1)C(=O)O	·	81.8	·	–	98.2
CCc1cc2c(=O)n(CC(C)C)cnc2s1	–	–	–	–	–
CCOC(=O)C(NS(=O)(=O)c1ccc(Br)cc1)C(C)C (stereo unspecified)	–	–	–	–	–
COC(=O)c1ccccc1NC(=S)NC(=O)c1ccc2c(c1)OCO2	42	–	·	·	–
CC(C)(C)S(=O)N1Cc2cc(CO)cc(-c3ccccc3)c2[C@H]1CCO (stereo partly specified)	–	·	·	·	·
Cc1nc(SCC(=O)NCc2ccco2)c2c(C)c(C)sc2n1	–	–	–	–	–
COc1cccc(CN(C)CC(=O)Nc2ccccc2C(=O)NC2CC2)c1	89	·	·	·	·
COCCCn1c2nc3ccccc3nc2c2c(=O)n(Cc3cccs3)cnc21	·	–	–	–	–
O=c1c2cc(F)ccc2sn1-c1ccc(F)cc1	43	·	·	·	·
COc1ccc(-c2nn(-c3ccccc3)cc2C(=O)O)cc1	–	–	3.2	–	–
CC(C)(C)OC(=O)CN1C(=O)NC(Cc2c[nH]c3ccccc23)C1=O (stereo unspecified)	–	–	·	·	–
COc1ccc(-c2cnnc(N/N=C/c3ccc(-c4ccc([N+](=O)[O-])cc4)o3)n2)cc1	–	–	–	30.7	–
CCN(CC)CCCNc1cc(C(F)(F)F)c(C#N)c2nc3ccccc3n12	–	25	·	·	–
Cc1oc(-c2cccc(Cl)c2)nc1CN1CCC(C(=O)NCc2ccco2)CC1	–	–	–	–	–
COCCn1c(C)cc(/C=C2/SC(=O)N(C(C)C(=O)OC)C2=O)c1C (stereo unspecified)	–	–	–	–	–
C=CCOC(=O)/C(=C/c1ccco1)NC(=O)/C=C/c1ccccc1	–	–	–	–	–
N#Cc1ccc2c(=O)n(-c3ccccc3)sc2c1	39.4	·	·	·	·
CC(C)C(=O)NNc1ccc(C(F)(F)F)cn1	–	–	3.6	–	–
CCOC(=O)c1c(=O)n(O)c2ccc(C)cc2[n+]1[O-]	–	125	–	–	104
CCC1S/C(=C(\C#N)C(=O)NCc2ccco2)N(c2ccc(Br)cc2)C1=O (stereo unspecified)	–	91.0	–	–	73.3
Cc1ccc(C(C)C)c(OCc2nc(-c3nonc3N)no2)c1	–	–	–	53	–
CCC(=O)OCC(=O)c1cc(C)n(-c2ccc(Br)cc2)c1C	–	–	–	–	–
Cn1nc(C(F)(F)F)cc1-c1ccc(/C=C(\C#N)C(=O)c2ccccc2)s1	–	19	–	–	–
O=C(Cc1ccccc1)Nc1nnc(-c2ccco2)s1	–	30.0	–	–	–
SMILES	MLLE-PAM2 inh	PABP polyA inh	PERK inhibitor	eIF4E-4G inh	eIF4H FP inh
CC1(C)CC(=O)C(Sc2ccccc2[N+](=O)[O-])=C(O)C1	–	–	–	–	–
N#CC1=C(N)SC(N)=C(C#N)C1c1cccc(O)c1	–	73	–	–	74
CCCC(=O)Nc1ccc2oc(-c3ccncc3)nc2c1	–	–	–	–	–
Cc1cccc(-n2[nH]c(C)c(C=Nc3ccc4[nH]c(=O)[nH]c4c3)c2=O)c1	–	85	–	–	61
S=c1nc(-c2ccccc2)oc2c1CCCC2	–	–	–	–	–
O=C(Nc1ccccc1C(=O)O)c1cc(S(=O)(=O)NCc2ccccc2)ccc1Cl	–	–	·	·	–
COc1ccc(Cn2cnc([N+](=O)[O-])c2)cc1[N+](=O)[O-]	–	–	3.1	–	–
CCCCCCCCCCCCCCCC[n+]1cccc(C(=O)N(CC)CC)c1	–	–	–	76.5[fluorescence artefact?]	–
COc1cc(C(=S)N2CCC(C)CC2)ccc1O	40.0	–	–	–	–
CC(=O)Oc1ccccc1/C=C/c1nc2ccccc2c(=O)o1	–	–	·	·	–
COc1ccc2c(Cl)c(C(=O)NCCc3ccc(S(N)(=O)=O)cc3)sc2c1	–	–	·	·	–
Cc1ccccc1C(=O)NNC(=S)NC(=O)COc1ccccc1	–	–	–	–	–
COc1cc(/C=C/C(=O)Nc2ccc(C)cc2)cc(OC)c1OC	–	–	–	–	–
COc1ccc2nc(/C(C#N)=C\c3ccc(Oc4ccc([N+](=O)[O-])cn4)cc3)[nH]c2c1	–	+	–	–	83.9
Cc1ccc(NC(=O)COC(=O)CCc2c[nH]c3ccccc23)cc1[N+](=O)[O-]	–	–	–	–	–
Cc1ccc(C(=O)/C=C/C(=O)O)cc1	44.5	–	–	–	–
CCOC(=O)C(=CN=C(N)Nc1nc2ccccc2o1)C(=O)OCC	–	–	–	–	–
Cc1ccc(Cn2nc(C)c(NC(=O)CSc3nc4c(c(C(F)(F)F)n3)CCc3ccccc3-4)c2C)cc1	–	–	–	30	–
COc1ccc(-c2nc(C#N)c(NCCCN3CCOCC3)o2)cc1	–	–	–	–	–
O=C(CCN1C(=O)/C(=C\C=C\c2ccccc2)SC1=S)Nc1ccc(C(=O)O)cc1	–	49	·	·	68
CCCCN(C(=O)c1cccc(S(=O)(=O)N2CCN(C)CC2)c1)c1c(N)n(CCCC)c(=O)[nH]c1=O	–	·	·	·	·
NC(=O)CC(NC(=O)c1ccccc1)c1ccc(NCCc2cccc(F)c2)c([N+](=O)[O-])c1 (stereo unspecified)	–	–	·	96	–
COC(=O)/C=C1/SC(=NC(=O)c2ccc(Cl)cc2)NC1=O	–	·	·	·	·
Cc1nn2c3c(cnc2c1-c1ccccc1)C(=O)CC(C)C3 (stereo unspecified)	·	·	–	·	·
COc1ccc(-c2ccnc3nc(-n4cccc4)nn23)cc1	–	–	–	–	–
SMILES	MLLE-PAM2 inh	PABP polyA inh	PERK inhibitor	eIF4E-4G inh	eIF4H FP inh
COc1ccc2[nH]c3c(=O)n(CCCCC(=O)N4CCC(C(N)=O)CC4)c(=S)[nH]c3c2c1	51	–	–	–	–
Nc1cccc2c1C(=O)N(c1ccccc1)C2=O	48	·	·	·	·
COc1ccc(NC(=O)C[C@H]2C(=O)N(C3CCCCC3)C[C@@H]2CSC)cc1	–	·	·	·	·
Cc1ccc2cc(CN(CCN3CCOCC3)Cc3nnnn3Cc3ccco3)c(=O)[nH]c2c1C	–	72	–	–	86
CCOC(=O)c1c(NC(=S)Nc2cc([N+](=O)[O-])ccc2OC)sc2c1CCCCC2	·	–	–	–	–
O=C1c2ccccc2C(=O)N1/N=C/c1ccc(O)c(O)c1O	–	68	–	98	98
CCCCNC(=S)Nc1ccc(OC)nc1	41.5	–	–	–	?
COc1ccccc1CNC(=O)C(C)NS(=O)(=O)c1ccc(Br)cc1 (stereo unspecified)	–	–	–	–	–
CN(C)S(=O)(=O)c1cccc(-n2sc3ccccc3c2=O)c1	–	–	–	55.6	–
O=C1C(Cl)=C(NC(=O)c2ccccc2)C(=O)C(Cl)=C1NC(=O)c1ccccc1	57	–	·	·	–
CC(C)CC(C(=O)Nc1oc(-c2ccco2)c(-c2ccco2)c1C#N)N1C(=O)c2ccccc2C1=O (stereo unspecified)	–	78	–	–	82
Cc1c(CCC(=O)O)c(=O)oc2cc(OCc3cccc(Cl)c3)ccc12	–	–	·	·	–
CCC(C)[C@H](N)c1cn([C@@H](CCCCN)C(=O)N2CCNCC2)nn1 (stereo partly specified)	–	50.4	–	–	–

Screening data (PubChem)
